An excerpt weighted towards active compounds, which were near 12% of everything screened.
PLK1 PBD block: blocks phosphopeptide binding to human PLK1 polo-box domain | P53350 | Plk1 PBD binding of FITC phosphopeptide, fluorescence polarization | Potency, µM, for the others: max response, negative = inhibition, most hits filed as inhibitors | actives 2.8% (n = 360,000); further: potency means the concentration at half of the fitted maximal effect; series mostly up to about 57 µM; on the % scale 0 is the no-effect control and ±100 the full control effect; nearly all actives have a fitted effect of over 65% in size
HP1b chromo inh: blocks HP1-beta chromodomain binding to methylated histone tails | P83916 | AlphaScreen HP1-beta / biotin-H3K9me3 peptide binding | Potency, µM (doses to about 114 µM), inactives show at the highest dose activity change, negative = inhibition, usual class: inhibitors | actives 0.56% (n = 390,000) | AID 540317; further: potency means the concentration at half of the fitted maximal effect; nearly all actives have a fitted effect of over 70% in size
Target sequence (P83916 whole entry, looked up): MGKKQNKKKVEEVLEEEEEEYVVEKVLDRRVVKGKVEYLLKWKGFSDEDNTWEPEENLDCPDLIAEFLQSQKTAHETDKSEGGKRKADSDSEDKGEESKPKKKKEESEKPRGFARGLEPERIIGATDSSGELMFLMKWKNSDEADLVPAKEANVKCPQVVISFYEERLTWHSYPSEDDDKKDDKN
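HP1-beta protein (50 nM final) preincubated 30 min at room temperature with biotinylated H3(1-18)K9me3 peptide (50 nM) in PBS pH 7.4, 0.01% Tween-20, then compound added for 30 min. AlphaScreen streptavidin donor/nickel chelate acceptor beads (10 ug/mL final), 30 min dark, luminescence read.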
PI5P4Ka inh: PI5P4K alpha (human) kinase inhibition; PI5P4Kalpha enzyme, ADP-Glo luminescence, 60 min; stronger effect = lower value; actives 1.2% (n = 330,000); max response, %; active means max response of -50% or lower; inconclusive means between -30% and -50%; inactive means -30% or higher; further: value at the top dose of about 77 µM; on the % scale 0 is the no-effect control and ±100 the full control effect
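Reactions run in 0.038 M HEPES pH 7.4, 0.28 mM EGTA, 0.1% CHAPS and 5% DMSO, with PI5P4Kalpha, substrate, compound and 5 microM ATP final, one hour at room temperature. Readout is ADP-Glo luminescence.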
JMJD2A Tudor inh: blocks the human JMJD2A Tudor domain; O75164; AlphaScreen JMJD2A-Tudor / H3K4me3 peptide binding; Potency, µM (doses to about 114 µM), for inactives: top-dose activity change, negative = inhibition, most hits filed as inhibitors; actives 4.4% (n = 390,000); further: potency means the concentration at half of the fitted maximal effect; on the % scale 0 is the no-effect control and ±100 the full control effect; nearly all actives have a fitted effect of over 50% in size
BAZ2B block: inhibitors of human BAZ2B bromodomain. Potency, µM (top dose mostly 114 µM), inactives show at the highest dose activity change, negative = inhibition, actives largely listed as inhibitors. AID 504333. actives 4.4% (n = 360,000). AlphaScreen BAZ2B-H3K14Ac peptide displacement. Q9UIF8; further: potency means the concentration at half of the fitted maximal effect; on the % scale 0 is the no-effect control and ±100 the full control effect; nearly all actives have a fitted effect of over 60% in size
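AlphaScreen displacement of biotin-H3(5-23)K14Ac peptide (50 nM final) from BAZ2B (50 nM final) in PBS pH 7.4, 0.01% Tween-20; complex preformed 30 min RT, then compounds (top 110 uM) 30 min RT, beads 20 min dark.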
G9a block: G9a (human) methyltransferase inhibition; Potency, µM (top dose mostly 102 µM), without a hit: at the top dose activity, negative = inhibition, actives largely listed as inhibitors; AID 504332; G9a H3K9 monomethylation, AlphaScreen, 2 h; Q96KQ7; actives 8.8% (n = 350,000); further: potency means the concentration at half of the fitted maximal effect; on the % scale 0 is the no-effect control and ±100 the full control effect; nearly all actives have a fitted effect of over 75% in size
Target sequence (Q96KQ7 913-1193 limits assumed): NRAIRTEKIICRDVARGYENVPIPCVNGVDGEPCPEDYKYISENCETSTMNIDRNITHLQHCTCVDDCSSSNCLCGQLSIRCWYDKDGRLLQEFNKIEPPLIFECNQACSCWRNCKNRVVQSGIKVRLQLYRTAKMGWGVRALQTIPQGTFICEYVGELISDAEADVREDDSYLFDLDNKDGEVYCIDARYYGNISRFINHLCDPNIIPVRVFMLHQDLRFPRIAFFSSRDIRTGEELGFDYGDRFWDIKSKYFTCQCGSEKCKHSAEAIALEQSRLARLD
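Compounds were preincubated with 20 nM G9a for 15 min, after which biotinylated H3K9 peptide (500 nM) and SAM (20 uM) started a 2 h room-temperature reaction. Monomethylated product was quantified by antibody-based AlphaScreen chemiluminescence.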
* marks the source's active call; other numbers are inactive results; ? = inconclusive; · = no result shown; [ ] = dose if it differs, or a comment. Unless noted, the call rests on the fitted dose curve; in most records, active means well fitted curve in the direction sought with a large enough effect; inconclusive means small, poorly fitted or top-dose-only effect, or another doubt; inactive means no such curve, though single readings can be large; an effect the other way counts as inactive or inconclusive.

SMILES	PLK1 PBD block	HP1b chromo inh	PI5P4Ka inh	JMJD2A Tudor inh	BAZ2B block	G9a block
O=C(Cn1c(=O)oc2ccccc21)Nc1ccc(Cl)cc1Cl	16.6%	32.7%	-3.6	10.3%	-12.5%	-14.5%
O=C(CSc1nc2ccccc2c(=O)n1-c1ccc(F)cc1)Nc1ccc(C(=O)O)cc1	-23.8%	36.1%	?	5.1%	20.7%	-16.7%[2.33 µM]
O=C(Cc1ccc(Cl)c(Cl)c1)Nc1ccccc1N1CCOCC1	-9.7%	53.8%	-6.5	11.7%	·	79.4µM*
O=[N+]([O-])c1cc(CN2CCN(c3ccccc3)CC2)c(O)c2ncccc12	-3.4%	17.8%	-0.5	10µM*	3.16µM*	?
O=C(CSc1nnc(CNC(=O)c2ccccc2)o1)Nc1nccs1	-5.6%	49.2%	8.5	?	79.4µM*	35.1%
C=C(C)CNC(=S)N/N=C(\C)c1cccc(NC(C)=O)c1	-6.9%	6.7%	0.8	-19.5%	-11.4%	9.4%
CCCNC(=O)CN1C(=O)NC(c2ccccc2)(c2ccccc2)C1=O	-1.3%	9.9%	3.9	-9.5%	1.4%	18.4%
Cc1cc[n+](CC[n+]2ccc(C)cc2)cc1	-5.0%	24.8%	8.6	-18.3%	-8.1%	14.9%[12.7 µM]
COc1cccc(C2NC(=O)CCC2[N+](=O)[O-])c1OC (stereo not drawn)	3.7%	20.3%	-0.8	-1.4%	-2.0%	-3.1%
CC(=O)Nc1ccc(NC(=O)CSc2nnc3ccc(-c4ccc(F)cc4)nn23)cc1	4.1%	25.4%	-2.6	6.6%	-7.7%	-1.8%
COc1ccc(NC(=O)c2c(NCc3cccs3)sc3c2CCC(C)C3)c(OC)c1 (stereo not drawn)	·	-13.1%	·	?	?	?
C=C(C)CN(CC)c1nc(N)c(C#N)c(CC#N)c1C#N	-0.7%	27.8%	?	-20.7%	2.6%	-1.5%
Cc1ccc(O)c(N=Nc2ccc(S(=O)(=O)N3CCOCC3)cc2)c1	-6.1%	?	-7.7	14.1µM*	8.91µM*	-31.0%[12.7 µM]
C=CCn1c(=O)c2ccccc2n2c(SCC(=O)c3ccccc3)nnc12	23.8µM*	-19.2%	-19.4	-10.7%[11.4 µM]	1.2%	22.4µM*
Cc1cc(C)cc(-n2ccnc2SCC(=O)Nc2cccc3ccccc23)c1	·	?	·	22.4µM*	7.08µM*	12.6µM*
CCN1CCN(C(=O)C(=O)c2cn(CC(=O)N3CCCCCC3)c3ccccc23)CC1	3.0%	2.8%	-8.7	-18.1%	-14.2%	50.1µM*
CC(C)c1ccccc1-n1cc[nH]c1=S	-20.8%	22.7%	-6.1	22.4µM*	?	3.98µM*
CCc1nnc(SCC(=O)Nc2nccs2)n1CC	-7.8%	26.1%	-4.5	-18.2%	-11.7%	-2.4%
Cc1ccn2c(Nc3ccc4c(c3)OCO4)c(-c3ccc(Cl)cc3)nc2c1	·	-8.8%	·	-32.7%	·	2.82µM*
CN(C(=O)c1cccs1)C1(C)CCS(=O)(=O)C1 (stereo not drawn)	-17.4%	17.8%	-2.3	-3.1%	2.5%	10.6%
COc1ccc(NC(=O)c2c(NCc3ccc(C)o3)sc3c2CCCCC3)c(OC)c1	·	-17.3%	·	50.1µM*	17.7%	13.1%[59 µM]
Cc1ccc(S(=O)(=O)N2C[C@H]3C(=O)C[C@@H](c4ccc(Cl)cc4)N(S(=O)(=O)c4ccc(C)cc4)[C@H]3C[C@H]2c2ccccc2)cc1	-3.4%	·	-0.9	·	·	·
Cc1c(C)c2cccnc2c2ncccc12	-7.6%	33.0%	-3.2	10µM*	5.62µM*	·
[O-]/C(=C(\C(=S)NCc1ccco1)[n+]1ccccc1)c1ccccc1Br	-26.6%	-1.2%	-23.4	-20.4%	?	?
O=C1CCCC2=C1C(c1ccccc1Cl)N=C(Nc1nc3ccccc3o1)N2 (stereo not drawn)	·	·	·	-22.0%	·	·
SMILES	PLK1 PBD block	HP1b chromo inh	PI5P4Ka inh	JMJD2A Tudor inh	BAZ2B block	G9a block
S=C(Nc1ccccc1)Nc1nc2ccccc2n1CCOc1ccc(Cl)cc1	-14.5%	?	-1.9	?	7.08µM*	-9.7%[59 µM]
CCN(CCCNC(=O)C1CCC(=O)N1Cc1ccccc1Cl)c1cccc(C)c1 (stereo not drawn)	-2.7%	1.3%	-6.7	-29.9%	?	44.7µM*
CC1(C)CNc2cc(N)ccc2S1	-13.8%	?	-26.5	44.7µM*	44.7µM*	3.55µM*
CCN(CC)CCn1c(=S)[nH]c2ccc(Cl)cc2c1=O	-27.7%	18.5%	·	-26.6%	-27.7%	31.6µM*
Cc1ccc(SCC(=O)Nc2cc(C)on2)cc1	?	36.3%	-1.6	-5.3%	8.7%	-3.8%
O=C(C1CCN(S(=O)(=O)c2ccc(Br)s2)CC1)N1CCN(c2cccc(C(F)(F)F)c2)CC1	·	25.0%	·	-12.7%	-7.8%	-38.3%[59 µM]
COc1ccc(-c2[nH]c(-c3ccc(C)cc3)nc2SCC(=O)Nc2nccs2)cc1	-5.9%	?	4.2	?	?	44.7µM*
O=C(CSc1nnnn1C1CCCCC1)Nc1cccc(NC(=O)c2ccco2)c1	2.99µM*	-21.4%	-26.0	?	0.6%	23.7%[59 µM]
COc1ccc(CNc2ccccc2SC)cc1OC	-27.9%	15.9%	·	79.4µM*	?	10µM*
O=C(O)CCCC(=O)Nc1ccc(N2CCCC2)cc1	-18.1%	40.9%	-1.2	?	3.5%	39.8µM*
CCN1CCN(Cc2ccc(OCc3ccccc3)c(OC)c2)CC1	-3.5%	21.6%	·	-27.0%	-0.7%	?
CCN(CC)C(=O)Oc1ccc2c(c1)O/C(=C\c1ccco1)C2=O	-5.5%	-18.6%	-0.6	?	39.8µM*	25.1µM*
CCC(C)(C)c1ccc(CC(C)CN2C[C@@H](C)O[C@@H](C)C2)cc1 (stereo partly drawn)	·	·	·	·	·	11.6%[12.7 µM]
CCCOc1ccc(NC(=O)Cc2ccc(S(=O)(=O)N3CCOCC3)s2)cc1OCCC	-10.3%	-22.1%	-2.7	?	-39.0%	79.4µM*
CCCCCCn1cc(CN2CC(N3CCN(C4CCN(C)CC4)CC3)CS2(=O)=O)nn1 (stereo not drawn)	-3.3%	·	15.9	·	·	·
Cc1ccc(C)c(-n2c(-c3ccco3)n[nH]c2=S)c1	-27.5%	-22.6%	-12.1	8.91µM*	·	·

Source: PubChem (National Center for Advancing Translational Sciences (NCATS))
